According to PubChem BioAssay (Tox21):
Calls of active or inactive are those of the source. Where a call stands in place of a potency, no number is given. Unless noted, calls come from the whole dose curve; as a rule, active = well fitted curve in the direction sought with a large enough effect in the repeat runs; inconclusive = weak or mixed curves; inactive = no such curve, though single readings can be large; an effect the other way counts as inactive or inconclusive.

How the values were obtained:
[1] = qHTS assay to identify small molecule antagonists of the thyroid receptor (TR) signaling pathway - cell viability counter screen (AID 743064); note: nearly all actives have a fitted effect of over 50% in size; note: potency is the fitted concentration of half-maximal effect
How it was run: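 In-well cytotoxicity read by CellTiter-Fluor (30 min, 37 C) following 23.5 h exposure of GH3 cells bearing a TRE-luciferase sensor. Compounds were added alongside 1 nM (final) T3 to drive TR transactivation.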

[2] = qHTS assay to identify small molecule antagonists of the thyroid receptor (TR) signaling pathway (AID 743065); note: nearly all actives have a fitted effect of over 55% in size; note: potency is the fitted concentration of half-maximal effect
How it was run: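 GH3.TRE-Luc rat pituitary cells (two TREs driving luciferase) were dosed with compound, then stimulated with 1 nM T3 (final) for 23.5 h at 37 C. ONE-Glo luminescence was the read-out, with CellTiter-Fluor fluorescence as the cytotoxicity counter-screen.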

[3] = test system: thyroid hormone receptor (rat, GH3 cells); experiment: qHTS assay to identify small molecule agonists of the thyroid receptor (TR) signaling pathway (AID 743066; calls by dose curve; note: potency is the fitted concentration of half-maximal effect)
[4] = target: Estrogen receptor (Homo sapiens) (UniProt P03372); experiment: qHTS assay to identify small molecule antagonists of the estrogen receptor alpha (ER-alpha) signaling pathway (AID 743069; active = well fitted curve in the direction sought with a large enough effect in the signal ratio in the repeat runs, not every such curve was filed as active; inconclusive = weak or mixed curves, or effect the other way; inactive = no such curve, though single readings can be large or run the other way; the % refers to the signal ratio; note: potency is the fitted concentration of half-maximal effect)
Chain of Estrogen receptor (Homo sapiens) (P03372 whole entry, looked up): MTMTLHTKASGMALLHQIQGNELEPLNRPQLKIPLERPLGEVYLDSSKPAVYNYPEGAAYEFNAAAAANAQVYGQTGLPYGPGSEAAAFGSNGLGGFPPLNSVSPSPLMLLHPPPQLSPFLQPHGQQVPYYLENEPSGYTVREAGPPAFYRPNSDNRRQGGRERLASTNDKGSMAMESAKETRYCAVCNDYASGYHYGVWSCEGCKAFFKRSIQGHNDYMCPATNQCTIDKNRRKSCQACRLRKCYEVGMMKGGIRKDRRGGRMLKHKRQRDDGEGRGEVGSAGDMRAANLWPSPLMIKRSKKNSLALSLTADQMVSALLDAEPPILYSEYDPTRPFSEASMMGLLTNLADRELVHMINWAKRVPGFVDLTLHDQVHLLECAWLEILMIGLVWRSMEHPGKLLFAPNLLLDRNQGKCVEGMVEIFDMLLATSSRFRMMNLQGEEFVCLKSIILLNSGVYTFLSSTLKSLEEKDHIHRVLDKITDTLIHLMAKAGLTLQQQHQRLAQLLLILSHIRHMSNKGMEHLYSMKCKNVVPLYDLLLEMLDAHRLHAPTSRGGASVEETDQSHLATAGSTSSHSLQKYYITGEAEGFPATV
How it was run: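 Beta-lactamase FRET fluorescence is read after 2 hr at room temperature with LiveBLAzer B/G substrate. Before that, ER-alpha-bla HEK293 cells sit 4 hr after plating, then receive compound plus 17beta-estradiol and incubate 18 hr at 37C.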

[5] = qHTS assay to identify small molecule antagonists of the estrogen receptor alpha (ER-alpha) signaling pathway - cell viability counter screen (AID 743074; calls by dose curve;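 note: HEK293 cells carrying ER-alpha-UAS-bla reporter stimulated with 17beta-estradiol; nearly all actives have a fitted effect of over 45% in size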)
[6] = target: Estrogen receptor (Homo sapiens) (UniProt P03372); experiment: qHTS assay to identify small molecule agonists of the estrogen receptor alpha (ER-alpha) signaling pathway (AID 743075; calls by dose curve;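 note: HEK293 GripTite cells with ER-alpha and UAS-driven beta-lactamase reporter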; note: potency is the fitted concentration of half-maximal effect)
[7] = qHTS assay to identify small molecule antagonists of the estrogen receptor alpha (ER-alpha) signaling pathway using the BG1 cell line (AID 743080; calls by dose curve;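 note: BG1 cells stimulated with 17beta-estradiol alongside compound; nearly all actives have a fitted effect of over 25% in size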; note: potency is the fitted concentration of half-maximal effect)
How it was run: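 Endogenous full-length ER-alpha in BG1-Luc-4E2 cells drives a stably integrated 4×ERE luciferase gene; compounds were tested against 17beta-estradiol over 21.5 h, with luminescence and multiplexed viability fluorescence recorded.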

[8] = qHTS assay to identify small molecule antagonists of the estrogen receptor alpha (ER-alpha) signaling pathway using the BG1 cell line - cell viability counter screen (AID 743081);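 note: compound given together with 17beta-estradiol as the ER stimulus; series mostly up to about 70 µM; nearly all actives have a fitted effect of over 45% in size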
Aromatase (Homo sapiens) = Aromatase (Homo sapiens) (UniProt P11511); experiment: qHTS assay to identify aromatase inhibitors (AID 743083); note: series mostly up to about 70 µM; nearly all actives have a fitted effect of over 55% in size
Chain of Aromatase (Homo sapiens) (P11511 whole entry, looked up): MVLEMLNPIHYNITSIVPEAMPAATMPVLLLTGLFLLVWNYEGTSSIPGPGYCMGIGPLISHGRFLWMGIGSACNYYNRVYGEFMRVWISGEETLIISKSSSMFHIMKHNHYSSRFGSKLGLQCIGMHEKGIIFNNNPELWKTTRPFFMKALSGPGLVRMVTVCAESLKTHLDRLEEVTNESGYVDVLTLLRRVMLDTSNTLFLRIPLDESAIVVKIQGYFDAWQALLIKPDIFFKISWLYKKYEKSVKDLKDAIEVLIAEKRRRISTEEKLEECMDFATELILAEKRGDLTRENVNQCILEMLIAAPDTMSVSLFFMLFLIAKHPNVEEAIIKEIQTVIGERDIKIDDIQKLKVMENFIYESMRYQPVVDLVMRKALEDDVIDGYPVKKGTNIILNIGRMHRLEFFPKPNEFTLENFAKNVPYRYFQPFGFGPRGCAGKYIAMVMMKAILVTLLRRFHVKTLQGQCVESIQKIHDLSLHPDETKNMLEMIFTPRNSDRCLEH

[9] = target: Estrogen receptor (Homo sapiens) (UniProt P03372); experiment: qHTS assay to identify small molecule agonists of the estrogen receptor alpha (ER-alpha) signaling pathway using the BG1 cell line (AID 743079); note: nearly all actives have a fitted effect of over 20% in size; note: potency is the fitted concentration of half-maximal effect

Structure (SMILES): CCCCOCCOCCOCCOCCO
- Potency [1]: inactive
- Potency [2]: inactive
- Potency [3]: inactive
- Potency [4]: inactive
- outcome [5]: inactive
- Potency [6]: inactive
- Potency [7]: inactive
- Potency [8]: inactive
- Potency (Aromatase (Homo sapiens)): inactive

Structure (SMILES): CCCCOC(O)CC (stereo not drawn)
- Potency [1]: inactive
- Potency [2]: inactive
- Potency [3]: inactive
- Potency [4]: inactive
- outcome [5]: inactive
- Potency [6]: inactive
- Potency [9]: inactive
- Potency [7]: inactive
- Potency [8]: inactive
- Potency (Aromatase (Homo sapiens)): inactive

Structure (SMILES): CCCc1ccccc1
- Potency [1]: inactive
- Potency [2]: inactive
- Potency [3]: inactive
- Potency [4]: inactive
- outcome [5]: inactive
- Potency [6]: inactive
- Potency [9]: inactive
- Potency [7]: inactive
- Potency [8]: inactive
- Potency (Aromatase (Homo sapiens)): inactive

Structure (SMILES): Nc1cnn([C@@H]2O[C@H](CO)[C@@H](O)[C@H]2O)c(=O)n1
- Potency [1]: inactive
- Potency [2]: inactive
- Potency [3]: inactive
- outcome [5]: inactive
- Potency [6]: inactive
- Potency [9]: inactive
- Potency [7]: inactive
- Potency [8]: inactive
- Potency (Aromatase (Homo sapiens)): inactive

Structure (SMILES): C=Cc1c(C)c2cc3[nH]c(cc4nc(cc5nc(cc1[nH]2)C(C)=C5CCC(=O)O)C(CCC(=O)O)=C4C)c(C)c3C=C
- Potency [1]: inactive
- Potency [2]: inactive
- Potency [3]: inactive
- outcome [5]: inactive
- Potency [6]: 4.25 µM [inconclusive] (active)
- Potency [9]: 1.06 µM (active)
- Potency [7]: inactive
- Potency [8]: inactive
- Potency (Aromatase (Homo sapiens)): inactive

Structure (SMILES): CCOC(=O)C1=C(C)NC(C)=C(C(=O)OC)C1c1cccc([N+](=O)[O-])c1 (stereo not drawn)
- Potency [1]: inactive
- Potency [2]: inactive
- Potency [3]: inactive
- Potency [4]: inactive
- outcome [5]: inactive
- Potency [6]: inactive
- Potency [7]: inactive
- Potency [8]: inactive
- Potency (Aromatase (Homo sapiens)): inactive

Structure (SMILES): FC(F)(F)C(F)(F)C(F)(F)C(F)(F)C(F)(F)C(F)(F)CCI
- Potency [1]: inactive
- Potency [2]: inactive
- Potency [3]: inactive
- Potency [4]: inactive
- outcome [5]: inactive
- Potency [6]: inactive
- Potency [9]: inactive
- Potency [7]: inactive
- Potency [8]: inactive
- Potency (Aromatase (Homo sapiens)): inactive

Structure (SMILES): CC1=CC(=O)/C(=C(/C)O)C(=O)O1
- Potency [1]: inactive
- Potency [2]: inactive
- Potency [3]: inactive
- Potency [4]: inactive
- outcome [5]: inactive
- Potency [6]: inactive
- Potency [7]: inactive
- Potency [8]: inactive
- Potency (Aromatase (Homo sapiens)): inactive

Structure (SMILES): C1=Cc2ccccc2C1
- Potency [1]: inactive
- Potency [2]: inactive
- Potency [3]: inactive
- Potency [4]: inactive
- outcome [5]: inactive
- Potency [6]: inactive
- Potency [7]: inactive
- Potency [8]: inactive
- Potency (Aromatase (Homo sapiens)): inactive

Structure (SMILES): CC[C@H](C)[C@H](N)C(=O)O
- Potency [1]: inactive
- Potency [2]: inactive
- Potency [3]: inactive
- Potency [4]: inactive
- outcome [5]: inactive
- Potency [6]: inactive
- Potency [9]: inactive
- Potency [7]: inactive
- Potency [8]: inactive
- Potency (Aromatase (Homo sapiens)): inactive

Structure (SMILES): SC1CCCC1
- Potency [1]: inactive
- Potency [2]: inactive
- Potency [3]: inactive
- Potency [4]: inactive
- outcome [5]: inactive
- Potency [6]: inactive
- Potency [7]: inactive
- Potency [8]: inactive
- Potency (Aromatase (Homo sapiens)): inactive

Structure (SMILES): COc1ccc(OC)c(OC)c1
- Potency [1]: inactive
- Potency [2]: inactive
- Potency [3]: inactive
- Potency [4]: inactive
- outcome [5]: inactive
- Potency [6]: inactive
- Potency [7]: inactive
- Potency [8]: inactive
- Potency (Aromatase (Homo sapiens)): inactive

Structure (SMILES): Nc1ccc(C(=O)Nc2ccccc2N)cc1
- Potency [1]: 18.8 µM (active)
- Potency [2]: 29.8 µM (active)
- Potency [3]: inactive
- outcome [5]: inactive
- Potency [6]: inactive
- Potency [9]: 33.5 µM (active)
- Potency [8]: inactive
- Potency (Aromatase (Homo sapiens)): inactive

Structure (SMILES): CC(=O)O[C@@H]1C(=O)O[C@@H]2[C@H]1OC(=O)[C@@H]2OC(C)=O
- Potency [1]: inactive
- Potency [2]: inactive
- Potency [3]: inactive
- Potency [4]: inactive
- outcome [5]: inactive
- Potency [6]: inactive
- Potency [7]: inactive
- Potency [8]: inactive
- Potency (Aromatase (Homo sapiens)): inactive

Structure (SMILES): O=C(O)C1CCC(C(=O)O)CC1 (stereo not drawn)
- Potency [1]: inactive
- Potency [2]: inactive
- Potency [3]: inactive
- Potency [4]: inactive
- outcome [5]: inactive
- Potency [6]: inactive
- Potency [9]: inactive
- Potency [7]: inactive
- Potency [8]: inactive
- Potency (Aromatase (Homo sapiens)): inactive

Structure (SMILES): Cc1cc(NC(=O)C(=O)O)cc(C)c1Oc1ccc(O)c2c1CCC2
- Potency [1]: inactive
- Potency [2]: inactive
- Potency [3]: 0.0017 µM (active)
- Potency [4]: inactive
- Potency [6]: inactive
- Potency [9]: 38.6 µM (active)
- Potency [7]: inactive
- Potency [8]: inactive
- Potency (Aromatase (Homo sapiens)): inactive

Structure (SMILES): CC(CN)CCCN (stereo not drawn)
- Potency [1]: inactive
- Potency [2]: inactive
- Potency [3]: inactive
- Potency [4]: inactive
- outcome [5]: inactive
- Potency [6]: inactive
- Potency [7]: inactive
- Potency [8]: inactive
- Potency (Aromatase (Homo sapiens)): inactive

Structure (SMILES): Cc1nc2ccccc2n1Cc1ccc(Cl)cc1
- Potency [1]: inactive
- Potency [2]: 6.68 µM (active)
- Potency [3]: inactive
- Potency [4]: inactive
- Potency [6]: inactive
- Potency [7]: 2.37 µM (active)
- Potency (Aromatase (Homo sapiens)): inactive

Structure (SMILES): CCOC(=S)SSC(=S)OCC
- Potency [1]: inactive
- Potency [2]: inactive
- Potency [3]: inactive
- Potency [4]: inactive
- outcome [5]: inactive
- Potency [6]: inactive
- Potency [9]: inactive
- Potency [7]: inactive
- Potency [8]: inactive
- Potency (Aromatase (Homo sapiens)): inactive

Structure (SMILES): CCCCCCc1ccc(N)cc1
- Potency [1]: inactive
- Potency [2]: 30.6 µM (active)
- Potency [3]: inactive
- Potency [4]: 15.5 µM [inconclusive] (active)
- outcome [5]: inactive
- Potency [6]: inactive
- Potency [9]: 21.7 µM (active)
- Potency [8]: inactive

Structure (SMILES): Cc1ccccc1N=Nc1ccc(N=Nc2c(O)ccc3ccccc23)c(C)c1
- Potency [1]: inactive
- Potency [2]: inactive
- Potency [3]: inactive
- Potency [4]: inactive
- outcome [5]: inactive
- Potency [6]: 10.7 µM [inconclusive] (active)
- Potency [9]: 8.41 µM (active)
- Potency [7]: inactive
- Potency (Aromatase (Homo sapiens)): inactive

Structure (SMILES): O=C(c1ccc(O)cc1)c1ccc(O)cc1
- Potency [1]: inactive
- Potency [2]: inactive
- Potency [3]: inactive
- outcome [5]: inactive
- Potency [6]: 17.4 µM [inconclusive] (active)
- Potency [9]: 2.73 µM (active)
- Potency [7]: inactive
- Potency [8]: inactive
- Potency (Aromatase (Homo sapiens)): inactive

Structure (SMILES): C=C(C)C(=O)OCCOc1ccccc1
- Potency [1]: inactive
- Potency [2]: inactive
- Potency [3]: inactive
- outcome [5]: inactive
- Potency [6]: inactive
- Potency [9]: 43.3 µM (active)
- Potency [7]: inactive
- Potency [8]: inactive
